Screens: PubChem, National Center for Advancing Translational Sciences (NCATS)
This is a sample that favours compounds with a hit; in the whole collection about 3.7% have one here.
GLP1R inv ag – inverse agonists of human GLP-1 receptor | AID 624417 | Potency, µM (top dose mostly 38.3 µM), for inactives: top-dose activity change, negative = inhibition, actives largely listed as inhibitors | HEK293 GLP-1R CRE-luciferase, luminescence, 24 h; GLP-1R form is constitutively active | 410,000 tested, 1.6% active | P43220; further: on the % scale 0 is the no-effect control and ±100 the full control effect; nearly all actives have a fitted effect of over 55% in size
Target sequence (P43220 whole entry, looked up): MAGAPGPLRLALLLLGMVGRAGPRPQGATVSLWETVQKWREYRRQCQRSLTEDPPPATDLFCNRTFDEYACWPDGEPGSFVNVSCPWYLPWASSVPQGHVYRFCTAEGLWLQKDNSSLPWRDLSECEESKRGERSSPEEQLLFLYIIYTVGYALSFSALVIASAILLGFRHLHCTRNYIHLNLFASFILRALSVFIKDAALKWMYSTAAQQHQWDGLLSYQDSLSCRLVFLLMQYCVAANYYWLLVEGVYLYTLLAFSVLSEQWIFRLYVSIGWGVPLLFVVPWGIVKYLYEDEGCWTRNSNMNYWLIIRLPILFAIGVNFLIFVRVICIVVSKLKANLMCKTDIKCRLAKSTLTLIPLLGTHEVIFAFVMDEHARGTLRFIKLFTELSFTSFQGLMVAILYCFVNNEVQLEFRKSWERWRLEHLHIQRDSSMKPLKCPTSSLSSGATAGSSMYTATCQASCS
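Seeding at 200 cells/uL, 12 h culture, 24 hr compound treatment, then luciferase reagent and a luminescence read; cells are HEK293 stably expressing a constitutively active GLP-1R plus cAMP-responsive luciferase.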
ATXN2 expr inh – reduces ATXN2 reporter expression in HEK-293 cells. 360,000 tested, 0.72% active. Potency, µM (top dose mostly 57 µM), inactives show top-dose activity change, negative = inhibition, hits mostly inhibitors. HEK-293 ATXN2-luciferase reporter, luminescence, 24 h; further: on the % scale 0 is the no-effect control and ±100 the full control effect; nearly all actives have a fitted effect of over 55% in size
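qHTS (up to 57 uM final) was run with 24 h compound exposure of reporter cells at 37 °C. Each well was multiplexed: SteadyGlo luminescence measured ATXN2-luciferase expression after a fluorogenic Gly-Phe-AFC viability readout (25 uM final).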
TGFb inhibitor – TGF-b pathway inhibition. HepG2 CAGA-GFP TGF-b/SMAD3 reporter, GFP fluorescence, 18 h; TGF-beta stimulated, 500 pg/mL final. Potency, µM (highest dose often 46.1 µM), for inactives: top-dose activity, negative = inhibition, hits mostly inhibitors. 410,000 tested, 1.2% active; further: on the % scale 0 is the no-effect control and ±100 the full control effect; nearly all actives have a fitted effect of over 65% in size
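HEPG2 CAGA-GFP reporter cells (1000/well, DMEM with 1% FBS) received compounds, then recombinant TGF-beta at 500 pg/mL final for 18 hours at 37 degrees C. Per-cell GFP summed per well was normalised to unstimulated and stimulated DMSO controls before curve fitting.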
ATXN viability – cell viability loss in ATXN counter-screen; S2 cells (HEK-293 line with an ATXN2-luciferase reporter) viability, CellTiter-Fluor protease fluorescence, 24 h; Potency, µM (series often up to 56.7 µM), hits mostly cytotoxic; 400,000 tested, 0.49% active; further: nearly all actives have a fitted effect of over 40% in size
HepG2 viability – HepG2 cytotoxicity, counter-screen for TGF-b inhibitors; HepG2 CAGA-GFP viability, ATP luminescence, 18 h; Potency, µM (doses to about 46.1 µM), inactives show at the highest dose activity change, negative = cytotoxicity, actives largely listed as cytotoxic; 410,000 tested, 0.76% active
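CellTiter-Glo luminescence gave cytotoxicity after 18 hours at 37 degrees C. The cells were HepG2 CAGA-GFP in 1% FBS DMEM, stimulated with 500 pg/mL TGF-beta after compound addition. %Activity was normalised to no-cell wells (complete cell-killing) and DMSO (no toxicity), and curves were fitted and classified.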
GLP-1R agonist – GLP-1 receptor (human) agonism; P43220; HEK293 GLP-1R CRE-luciferase, luminescence, 4-6 h; cells express a hypersensitive GLP-1R form; Potency, µM (titrated, usually from 45.6 µM), for inactives: top-dose activation, actives largely listed as activators; 380,000 tested, 0.007% active; AID 624172; further: % of control where 0% means no effect
* hit, by the source's call; i = inactive; ? = inconclusive; / = no result shown; ! = not active in a repeat; [ ] = another dose, or the depositor's remark. The call rests on the fitted dose curve; in most records, active means well fitted curve in the direction sought with a large enough effect; inconclusive means small, poorly fitted or top-dose-only effect, or another doubt; inactive means no such curve, though single readings can be large; an effect the other way counts as inactive or inconclusive. Potency means the concentration at half of the fitted maximal effect.

SMILES | GLP1R inv ag | ATXN2 expr inh | TGFb inhibitor | ATXN viability | HepG2 viability | GLP-1R agonist
FC(F)OC(Cl)C(F)(F)F (stereo not drawn) | / | / | / | / | / | -1%
C=CC(=O)N1C/C(=C/c2ccccc2)C(=O)/C(=C\c2ccccc2)C1 | 4.5µM* | 6.7µM* | 2.2µM* | 9.5µM* | 1.8µM* | -19%
COc1ccc(CN(CCC(C)C)S(=O)(=O)c2ccccc2Br)cc1 | 11µM* | -6% | ? | i | -15% | 1%
CCc1cccc(NC(=O)C2CCCN2S(=O)(=O)c2ccc3nc(-c4ccccc4)[nH]c3c2)c1 (stereo not drawn) | ? | / | ? | / | -23% | /
Cc1ccc(SCC(=O)OCC(=O)N(CC(C)C)c2c(N)n(Cc3ccccc3)c(=O)[nH]c2=O)cc1C | ? | -19% | 18µM* | i | -156% | 6%
COc1ccc(/C=C2\SC(=S)N(CCCC(=O)Nc3ccc(O)cc3)C2=O)cc1 | ? | -16% | ? | i | -32% | -1%
Cc1cccc(-n2cc(CNCCc3nc(C)cc(C)n3)c(-c3cccc(F)c3)n2)c1 | ? | 28µM* | 11µM* | / | -74% | 18%
NC(C(=O)O)c1nn[nH]n1 (stereo not drawn) | / | / | 0% | / | -16% | /
CCN(Cc1ccccc1)C(=O)C1CCN(c2ncnc3c2nc2n3CCCCC2)CC1 | -11% | -25% | -22% | i | -7% | 13%
Cc1ccc2nc(SCC(=O)NCC3Cc4cc(-c5ncccc5C)ccc4O3)[nH]c2c1 (stereo not drawn) | / | / | / | i | / | /
O=C(O)c1ccc(C(=O)C(=O)c2ccccc2)cc1 | 7% | 9% | 2% | i | 5% | -3%
O=C1CCSC2(C(=O)N(Cc3ccc(F)cc3)c3ccccc32)N1c1cccc(F)c1 (stereo not drawn) | ? | / | 13µM* | / | -50% | /
O=C(Nc1ccc(CN2CCOCC2)cc1)c1ccc(-c2ccc(Br)cc2)o1 | ? | ? | ? | ? | 10µM* | -15%
O=C(NCC1Cc2cccc(-c3nccs3)c2O1)c1ccnc(Cl)c1 (stereo not drawn) | / | / | / | i | / | /
CCC(=O)NC[C@H](Cc1ccc(OCCc2nc(-c3ccccc3)oc2C)cc1)NC(C)=CC(=O)c1ccc(C(F)(F)F)cc1 | / | 22µM* | / | / | / | /
Cc1ccc(C)c(NC(=O)c2nc(S(=O)(=O)Cc3ccc(F)cc3)ncc2Cl)c1 | 8% | / | 3.5µM* | / | 3.5µM* | /
O=C(/C=C/c1ccc(Cl)cc1Cl)Nc1cccc(S(=O)(=O)NC2=NCCCCC2)c1 | 10µM* | 2% | ? | i | -40% | 9%
CCOc1ccccc1NC(=O)C1CCCN1S(=O)(=O)c1ccc2nc(-c3ccccc3)[nH]c2c1 (stereo not drawn) | ? | / | 11µM* | / | -27% | /
CCn1c(CN2CCCCC2)nc2cc(NC(=O)c3ccc([N+](=O)[O-])cc3)ccc21 | ? | 11% | -12% | i | -25% | /
Cc1cccc(NC(=O)c2cc(-c3ccc(C)s3)nc3ccccc23)n1 | 10µM* | -5% | ? | i | -25% | -14%
O=C(CN1C2=NCCN2c2ccccc21)c1ccc(Br)cc1 | ? | -18% | ? | i | -21% | 11%
COc1ccc(OC)c(-c2csc(N(C)C(=O)c3ccco3)n2)c1 | 16% | -19% | -4% | 35µM* | -5% | 2%
CC(C)Sc1ncc(Cl)c(C(=O)Nc2nc3ccc(S(C)(=O)=O)cc3s2)n1 | 12% | 16% | -11% | i | -7% | /
CCn1cc(C(=O)OCC(=O)Nc2cc(OC)cc(OC)c2)c(=O)c2ccc(C)nc21 | 13% | 13% | ? | i | 6% | 0%
COc1ccc(CN2CCC(C(=O)NC(C)c3cccc4ccccc34)CC2)cc1 (stereo not drawn) | -28% | 0% | 9% | i | -14% | 5%
SMILES | GLP1R inv ag | ATXN2 expr inh | TGFb inhibitor | ATXN viability | HepG2 viability | GLP-1R agonist
CCCCCn1c(=N)n(CC(O)COc2ccccc2OC)c2ccccc21 (stereo not drawn) | ? | 28µM*! | 11µM* | 28µM* | -84% | -2%
N#Cc1nc(-c2ccc(OCc3ccccc3)cc2)oc1N1CCC(C(N)=O)CC1 | 0% | -22% | 0% | i | -27% | -2%
CCN1C(Nc2ccccc2)=NC[C@@H]1Cc1ccccc1 | 3% | 0% | ? | i | 2% | -2%
FC(F)(F)c1cc(CCN2C(=S)NC[C@@H]2CC2CCCCC2)cc(C(F)(F)F)c1 | 11% | ? | 14µM* | 20µM* | -30% | 1%
Brc1ccc[n+](CCC2CCCCC2)c1 | / | / | -1% | / | -9% | /
Oc1ccc(C[C@H]2CNC(=S)N2CCc2cc(C(F)(F)F)cc(C(F)(F)F)c2)cc1 | ? | 1% | ? | i | -34% | 7%
O=C(c1[nH]c2ccccc2c1Sc1ccc(Cl)cc1)N1CCCCC1 | 10µM* | -11% | ? | ? | -112% | /
COc1cc2ccccc2cc1C(=O)N(CCN(C)C)c1nc2ccc(C)cc2s1 | 4µM* | -27% | ? | i | -37% | 6%
O=C(C=Cc1ccccc1O)c1ccccc1O | 7.9µM* | -24% | ? | ? | 22µM* | 6%
CC(C)=CCC(C)(C)CNC(=O)NC1CCCCC1 | 10µM* | -3% | -1% | i | 0% | -3%
CCOc1ccc(CCNC(=O)c2cccc(-n3c(C)nc4cccnc43)c2C)cc1 | -1% | / | 0% | / | 2% | /
Cc1ccc(CNC(=O)C(Cc2ccccc2)NS(=O)(=O)c2ccc(Br)s2)cc1 (stereo not drawn) | 10µM* | -2% | ? | i | -26% | 7%
Cc1ccc(C(=O)N2CCN(c3ccc(NC(=O)c4ccc5c(c4)OCCO5)cc3)CC2)cc1 | 9% | ? | 0% | i | 2% | -2%
COc1ccc(OCC(O)CN2CCCCC2)cc1 (stereo not drawn) | 2% | -4% | -9% | i | -2% | -2%
CCOC(=O)C1=C(CN(CC)Cc2ccccc2)NC(=O)NC1c1ccc(Cl)cc1 (stereo not drawn) | 10µM* | ? | ? | ? | -51% | -5%
COc1ccc(C)cc1NC(=O)NCc1ccc2c(c1)CCN2C(=O)c1ccccc1 | ? | / | 0% | / | -13% | /
CC1CC(O)CC(C)(C)C1 (stereo not drawn) | / | / | / | / | / | 15%
CN(C)CCN(C)c1cc2c(c3c1ccn3C)C1CCC2O1 (stereo not drawn) | 4% | 12% | -21% | i | -13% | 1%
